Results taken from PubChem BioAssay AID900 (National Center for Advancing Translational Sciences (NCATS), 2007).
Out of some 75,000 compounds screened, about 20 (0.03%) were called active. Another 1% or so got no clear call; they are omitted. The call rests on the fitted dose curve; in most records, active means well fitted inhibition curve with a large enough effect; inconclusive means small, poorly fitted or top-dose-only effect; inactive means flat fitted curve, though single readings scatter. Only a sample is shown.

target: Caspase-1 (Homo sapiens) (UniProt P29466); assay: qHTS Assay for Allosteric/Competitive Inhibitors of Caspase-1; conditions: Caspase-1 enzyme, Ac-WEHD-AFC fluorogenic rate; series mostly up to 57.5 µM; activity change, negative = inhibition: at the top concentration;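 further: plate controls were vehicle for no effect and no substrate for full effect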
Text: NIH Molecular Libraries Screening Centers Network [MLSCN]
NIH Chemical Genomics Center [NCGC]
PI Name: Dr. James Wells,
Dr. Enrique Perez-Paya, Dr.Janice Williams, Dr. Dennis Wolan, a person
The caspases (Cysteine Aspartyl Protease) comprise a related family of 14 dimeric proteases that are critical mediators of apoptosis (programmed cell death) and inflammation. The caspases represent an important class of drug targets for stroke, ischemia, cancer and inflammatory diseases. […] One goal of this project was to identify compounds that act as allosteric inhibitors via stabilizing the procaspase form of the enzyme. Previous work in Well's laboratory has shown that such allosteric inhibitors can be identified and these act by binding at the dimer interface of enzyme (Hardy, Lam et al., 2004).
The biochemical assay was configured using purified caspase 1 at a high enzyme concentration to promote formation of the homodimers and thus facilitate the identification of allosteric inhibitors. The overall goal was to identify reversible inhibitors with better drug-like properties than the currently available set of aspartyl-containing peptidomimetics that covalently bind the active site. Caspase 1 was assayed using the profluorescent substrate Ac-WEHD-AFC. After initiation of the assay with substrate the plates were rapidly read using an automated robotic system (Kalypsys, Inc.) to maintain consistent timing. A kinetic mode of detection was used where the initial rate was collected (estimated final product formation was ~10%). Compounds were screened as a concentration-titration series that ranged from 57 uM to 0.7 nM. Below is the protocol used for caspase 1.
NCGC Assay Protocol Summary:
Caspase 1 was prepared in buffer (50 mM HEPES pH 7.5, 50 mM KCl, 200 mM NaCl, 10 mM DTT, 0.1% CHAPS) at a concentration of 66.6 nM and 3 uL was dispensed to all wells using black solid Kalypsys 1536-well plates. 20 nL of DMSO containing compounds was added using a pin-tool (Kalypsys Inc.) to columns 5-48. Then 20 nL of DMSO solution from a control plate was added to columns 1-4. Controls were: Column 1, 16 point titration with each concentration in duplicate (1:1 dilutions in DMSO; final starting concentration was 57 uM) of the caspase 1 inhibitor Ac-WEHD-CHO (Alexis Biochemicals); Column 2, a 16 point titration with each concentration in duplicate of the free AFC fluorophore prepared in DMSO (Alexis Biochemicals), final starting was 40 uM; Column 3 neutral (DMSO only) control; Column 4: DMSO alone, to serve as a negative control (no substrate was added). Then 1 uL of 20 uM the substrate Ac-WEHD-AFC (Alexis Biochemicals) prepared in the same buffer was dispensed to all wells except columns 2 and 4 and the plates were immediately transferred (< 1 min) to the Viewlux. The plates were then exposed using 405 nm excitation/520 nm emission filters for 4 sec and read at 20 sec intervals for 3 min. Final enzyme concentration was 50 nM and the final substrate concentration was 5 uM.
Concentration-response curves were fitted to the data calculated from slope of the linear regression of fluorescent intensity versus time (the rate). The concentration-effect curves were then classified based on curve quality (r2), response magnitude and degree of measured activity. […] Inconclusive compounds had appreciable concentration-dependent effects on both the measured rate and the interpolated basal fluorescence intensity at the start of the reaction but where the basal fluorescent intensity was marginal (e.g. < 10-fold). Inconclusive compounds also encompass highly fluorescent compounds (>100-fold increases in fluorescent intensities values relative to controls) where artificial concentration-dependent decreases in the rate occurred at high compound concentrations due to fluorescent interferences.
Keywords: Caspase 1, proteases, profluorescent, MLSMR, MLSCN, NIH Roadmap, qHTS, NCGC

Activity change, negative = inhibition, inactive:
Cn1c(SCC(=O)N2CCOCC2)nnc1-c1ccc(NC(=O)c2ccccc2F)cc1 -3.47%, CC1CCCN(C(=O)c2ccc3c(c2)C(=O)N(CCC2=CCCCC2)C3=O)C1 (stereo unspecified) -3.35%, CC(C)c1ccc(NC(=O)NC2CCCCC2)cc1 -2.93%, Nc1nc2[nH]c(=O)c(=O)[nH]c2c(=O)[nH]1 -0.495%, COC(=O)[C@@H]1C[C@H]2CC[C@H](O)C[C@H]2N1Cc1ccc(N2CCN(C)CC2)cc1 -0.142%, CC1O[C@@H](Oc2c(-c3ccc(O)c(O)c3)oc3cc(O)cc(O)c3c2=O)C(O)C(O)C1O (stereo partly specified) 1.13%, Cc1csc(-c2nc3ccccc3n2C)n1 1.13%, Brc1cc(Br)c(Oc2cc(Br)c(Br)cc2Br)cc1Br -0.535%, O=C(O)c1ccc(Cl)c(S(=O)(=O)Nc2ccccc2Cl)c1 0.638%, CC(=O)OCC1OC(C#Cc2ccccc2Cl)C=CC1OC(C)=O (stereo unspecified) -0.455% [at 11.5 µM], C[C@@H]1/C=C\CC(=O)OC[C@H]2O[C@@H](C=C[C@@H]2O)[C@H](C)/C=C\CC(=O)OC[C@H]2O[C@H]1C=C[C@@H]2O 0.74% [at 11.5 µM], CC1CC[C@@]23CCC4(C)[C@@]5(C)CCC6C(C)(C)C(O)CC[C@@]6(C)C5C=C[C@@]4(OC2=O)C3C1C (stereo partly specified) -0.0985%, CC(C)C1=CC2=CC[C@@H]3[C@](C)(CO)CCC[C@]3(C)C2CC1 (stereo partly specified) -2.25%, COc1ncnc2sc3c(c12)CCCC3 -4.32%, CN1CCC(CNC(=O)c2ccc(-n3c(=O)c(=O)[nH]c4ccccc43)cc2)CC1 -3.85%, O=C(O)[C@@H]1[C@@H](C(=O)O)[C@]23C[C@@]2(C(=O)O)[C@]2(C(=O)O)CCC3=C3CCCC312 -0.0959% [at 11.5 µM], CN(C)Cc1c(C#N)c2ccccc2n1C -0.283%, COCc1nnc(NC(=O)CS(=O)(=O)Cc2ccccc2)s1 1.32%, CC(C)=CC1C(C(=O)O)C1(C)C (stereo unspecified) 2.02%, CCC1=C(OC(=O)N(CC)CC)N2C(=O)OC(=NCC3CC3)[C@]2(C)[C@H]2C1=CC[C@H]1C(=O)N(CC(=O)OC)C(=O)[C@H]12 -1.41%, CN1CCc2nc(-c3ccccc3)c(-c3ccccc3)cc2C1 -1.85% [at 11.5 µM], CC1(C)SC2C(NC(=O)COc3ccccc3)C(=O)N2C1C(=O)O (stereo unspecified) 1.65%, O=c1ccc2cc(S(=O)(=O)N3CCN(c4ccccc4)CC3)ccc2o1 0.0604%, CCOC(=O)[C@]1(C(/C=C/c2ccco2)NC(=O)OC)CCCC1=O (stereo partly specified) -4.71% [at 11.5 µM], Cc1cnc(CNc2nc(-c3cccnc3)nc3ccccc23)cn1 -2.26%, O=C(COc1ccccc1)NCCc1nc2ccccc2[nH]1 0.143%, COc1ccc(CNc2ncncc2-c2ccccc2OC)c(OC)c1 -0.391%, CCC[C@@H]1C[C@@]1(CCC)C(NC(=O)c1ccc(-c2ccccc2)cc1)c1cccc(Cl)c1 (stereo partly specified) -0.862%, Cc1cccc(-c2cc(=O)c3cc(C)ccc3o2)c1 -3.23%, COc1ccc(/C=C/NC(=O)c2ccc(OC)cc2)cc1 -1.51% [at 11.5 µM], O=C(CN1CCOCC1)Nc1cc(Cl)ccc1Cl 1.19%, COC(=O)NC(c1ccccc1)[C@]1(C(C)=O)CCCC1=O (stereo partly specified) 0.536% [at 11.5 µM], Cc1c2c(nc3ccccc13)-c1cccc(=O)n1C2 -3.06%, COc1ccc(C2CC(=O)c3c(O)cc(OC4OC(COC5OC(C)C(O)C(O)C5O)C(O)C(O)C4O)cc3O2)cc1O (stereo unspecified) -1%, CC(=O)/C(=N\N=C(N)N)c1ccccc1 -1.52% [at 11.5 µM], C[C@]12C=CC(=O)C=C1CC[C@@H]1[C@@H]2C(=O)C[C@@]2(C)[C@H]1CC[C@]2(O)C(=O)CO -1.44%, CC1=C(/C=C/C(C)=C/C=C/C(C)=C/C=C/C=C(C)/C=C/C=C(C)/C=C/C2=C(C)CCCC2(C)C)C(C)(C)CCC1 3.19%, O=C1[C@H]2[C@H]3[C@H](O)[C@H](O)C/C(=N/OCc4ccccc4)[C@H]3CC[C@@H]2C(=O)N1Cc1ccccc1 -0.986% [at 11.5 µM], COC(=O)[C@@H]1C[C@@]2(O)[C@H](O)[C@H](O)[C@H](O)C[C@H]2N1Cc1ccc(C(C)(C)C)cc1 0.555%, CC1(C)C(=O)C2(CCCCC2)C(=O)OC1c1cccs1 (stereo unspecified) -5.44%, CCOc1ccccc1C1NC(=O)NC(C)=C1C(=O)OCc1ccco1 (stereo unspecified) -1.34%, CN(C)c1cc2c(Nc3ccc4c(cnn4Cc4ccccc4)c3)ncnc2cn1 1.68%, O=C(NCCN=C1NS(=O)(=O)c2ccccc21)c1ccc(S(=O)(=O)N2CCOCC2)cc1 -1.5%, CC1CCCCN1CCCNC(=O)c1ccc(-n2c(=O)c(=O)[nH]c3ccccc32)cc1 (stereo unspecified) -1.66%, Nc1ncnc2c1ncn2C1CC(O)C(CO)O1 (stereo unspecified), Cc1nnc(N(Cc2ccco2)C(=O)c2ccno2)s1 -3.12%, Cc1cc(Cl)ccc1N1C(=O)CC(SCCC(=O)O)C1=O (stereo unspecified) -0.329%, Cc1cc(C(=O)N2CCN(c3ccccn3)CC2)c(C)o1 -1.81%, CC(=O)OC1CCC2(O)CC1(C)CCC1C2CC1(C)C (stereo unspecified) 1.71%, O=S(=O)(c1ccccc1)N1CCC2(CC1)CN(Cc1nccs1)C2 0.431%, COc1ccc2c3c1OC1CC(O)C=C[C@@]31CCN(C)C2 (stereo partly specified) 2.42%, COc1c2c(cc3occ(-c4ccc5c(c4)OCO5)c(=O)c13)OC(C)(C)C=C2 -5.85%, Cc1cc(C(=O)COC(=O)c2cccs2)c(C)n1-c1c(C)n(C)n(-c2ccccc2)c1=O 1.16%, CC(C)CO -2.94%, CC1(C)OC2CC(=O)OC[C@@]23C1CC(=O)[C@]1(C)C3CC[C@@]2(C)C(c3ccoc3)OC(=O)C3O[C@@]321 (stereo partly specified) -1.49%, O=C(NCCSc1ccccc1)c1ccco1 0.764%, CN1CC(=O)N=C1N -2.03%, COc1cc(OC)c2c(c1Cl)OC1(C2=O)C(O)=CC(=O)CC1C (stereo unspecified) 0.226%, O=C1OC(C(O)CO)C(O)=C1O (stereo unspecified) 0.0953%, COC(=O)[C@@]1(Cc2ccccc2)[C@H]2c3cc(C(=O)N(C)C)n(CCSCCO)c3C[C@H]2CN1C(=O)c1ccccc1 2.77%, C=C1C(=O)C23C(O)C1CCC2[C@]12COC3(O)C(O)C1C(C)(C)CC[C@H]2O (stereo partly specified) 0.517%
